# In all, about 33,000 sequences were measured (“E-score (-0.5 to 0.5)”: median about -8e-05, highest 2% from about 0.23 on). The full list was thinned out, with the highest values kept by preference.
# Target: T1, Nrg2 (UniProt P38082)
# T1 sequence: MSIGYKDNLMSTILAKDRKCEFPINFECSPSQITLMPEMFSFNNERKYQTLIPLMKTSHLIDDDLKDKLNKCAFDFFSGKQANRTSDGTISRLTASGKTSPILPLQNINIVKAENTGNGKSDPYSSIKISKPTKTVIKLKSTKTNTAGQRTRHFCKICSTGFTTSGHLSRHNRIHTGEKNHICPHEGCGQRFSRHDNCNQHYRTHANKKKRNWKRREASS
# Assay: PBM E-score (8-mer binding enrichment) (E-score (-0.5 to 0.5)); higher = stronger / more preferred TF binding
# Details: protein concentration: 100 nM; construct: GST-full length
# Method: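 Universal 'all 10-mer' protein binding microarrays (Agilent AMADID 015681) probed with GST-tagged S. cerevisiae TFs (full-length or DBD) made by in vitro transcription/translation (PURExpress), about 100-200 nM. Bound TF was detected with fluorescent anti-GST. Each ungapped 8-mer (which stands for itself and its reverse complement) is scored by the PBM enrichment score (E-score), a modified Wilcoxon-Mann-Whitney statistic from -0.5 to +0.5, computed with the Universal PBM Analysis Suite. Scale: above 0.35 generally sequence-specific binding.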
row,Sequence,PBM E-score
1,AAGACCCT,0.291
2,ACCAACAG,-0.00807
3,CAGGGTCC,0.446
4,GCCACAAA,0.0838
5,GTCCCTCA,0.0343
6,CCGGGAAC,-0.00517
7,AGAGGGTC,-0.0416
8,ATGGGTTA,0.0918
9,AAGATTCA,0.0877
10,CCGCGGTA,0.119
11,GGCGCCTA,-0.0964
12,AGGCCGCC,-0.0684
13,ACCTACGG,-0.376
14,CAATTTCC,0.108
15,AGTATATC,0.107
16,AACCCTTA,0.235
17,CCTATCAC,-0.00258
18,ACCCTGAT,0.249
19,AAGTATTA,0.129
20,CGCAATAA,0.211
21,CAATTCCA,-0.0703
22,AAGGGCCA,-0.0108
23,AATCATAC,0.116
24,AACCCTGC,0.134
25,GTAGTCTA,-0.118

row,Sequence,PBM E-score
1,ATACTGAC,0.146
2,CAACACTA,0.147
3,AATACAAA,0.269
4,AGAGTTAG,-0.0429
5,AAATCGAA,0.111
6,ATTACAGC,-0.18
7,CGGTGAAG,-0.222
8,AGCGTTAC,-0.146
9,GCGCTACC,-0.139
10,CATATATA,0.205
11,AAGCGCTT,0.303
12,CGTGAATA,0.17
13,AATCCTGC,-0.00651
14,AGGGTCCA,0.439
15,GAATGATA,0.247
16,CAGAGTAC,-0.112
17,GATTATAA,0.207
18,TCAGCTGA,0.279
19,TCTCTCAA,0.14
20,ATATCGAC,0.255
21,AGTAAGGG,0.233
22,CGTCCTTA,-0.0686
23,ATTGGAGG,-0.149
24,TTAAATAA,0.186
25,AGATGGCA,0.0923

row,Sequence,PBM E-score
1,ATGCCTGA,-0.126
2,GACAAGAC,0.154
3,ATCCCTCA,-0.0503
4,AGTAGTTC,0.207
5,ATGGAATG,-0.0148
6,TCGGTCAA,0.0158
7,AAAGAACG,0.0453
8,GCAAACGA,0.0657
9,AAGGGTTC,0.248
10,CGCAGCTA,-0.0329
11,AAGCTTCC,-0.206
12,CTGGGTCC,-0.288
13,GTAGGTAA,0.00715
14,ATTGATAA,0.0942
15,GATACCTA,0.256
16,CAATCGAC,-0.102
17,AATATTAA,0.295
18,CCTATCGC,-0.134
19,AAGATATC,0.149
20,AATATAGT,0.206
21,GAGGTCCA,-0.0725
22,CTATCGAC,-0.166
23,GAGTATTA,0.00698
24,CAAGGGAC,0.261
25,ACAGAGGA,0.00257

row,Sequence,PBM E-score
1,CTGCCACA,-0.117
2,ACTCAGGG,0.294
3,AGTATACG,0.0367
4,AAAGCAGT,0.201
5,CTGTAACC,0.108
6,CATTTCCC,0.201
7,GTACGTCA,-0.102
8,ATGGCAGG,0.12
9,CCAAGAGA,-0.14
10,GATAATTA,0.0635
11,CGGTCCAA,-0.224
12,CTATATAC,0.238
13,TGCAACAA,0.00649
14,GCCCTGAA,0.22
15,GATTCGAC,0.141
16,CAGGGTAG,0.303
17,GCGCACGA,0.238
18,CGGCTTGA,-0.0482
19,GGCGCAGA,-0.0307
20,CAGACGAC,-0.0246
21,CATGGGGA,0.135
22,AACGAAAT,0.251
23,AGGTCGGG,-0.142
24,GTACTACA,0.191
25,GCTGAAAC,-0.139

row,Sequence,PBM E-score
1,GACGGATC,-0.153
2,CTATCTCC,0.0511
3,AACTGCAG,-0.0636
4,CGAAAACA,0.0723
5,GAGGGTCA,-0.227
6,AAAAGCGT,-0.0481
7,AGTCCCTC,-0.0587
8,GTAAATAC,-0.0746
9,ATCTGCTC,-0.0264
10,ATTATGCG,0.266
11,ACCCTGGA,0.279
12,AGGGGTCG,0.0876
13,AGACATTC,-0.0988
14,CAAAGCAC,-0.0605
15,AATCGTTC,0.0566
16,AGGCAAGA,-0.0756
17,ATAAACCA,-0.0416
18,AAGTGCGG,0.133
19,GAAGGGAC,0.159
20,AGAAACAC,0.0617
21,AAGAGGTA,0.0504
22,ACCAAGTG,-0.0903
23,AACCCTTG,0.194
24,CGCAGTGA,-0.0744
25,AAAAATTG,-0.095

row,Sequence,PBM E-score
1,ACAGAGCT,-0.214
2,AATAAAGG,-0.0433
3,ATACCCTA,0.119
4,AGCCCCAT,-0.0124
5,ATCGTGCC,-0.145
6,ACAACGGG,0.243
7,AAATTCGG,0.205
8,AGAGGAAC,-0.113
9,CCGCGCGG,0.368
10,CGGGTCTC,-0.0571
11,TGCCAACA,0.0266
12,CACAAAAA,0.131
13,AGCTAGCA,-0.191
14,AGGAAAAC,0.151
15,CGCGAAAG,0.122
16,ATTGCAAG,0.137
17,ATTGAGAC,0.0341
18,CAATTGCC,-0.00722
19,CGAGGAAC,0.269
20,CCCTGAGC,0.236
21,ATATCGCC,0.0573
22,ACTTGTAA,-0.0121
23,GCCCCCAA,-0.331
24,CAAGTGTA,-0.0141
25,CTCGATAC,0.245

row,Sequence,PBM E-score
1,GACTACGC,-0.187
2,GATCCAAC,-0.0228
3,CACAGCGC,0.156
4,CGCTAGCC,-0.255
5,AACCGCAA,0.185
6,ATTAAACC,0.199
7,CATATAAG,0.0579
8,AAATAGAT,0.27
9,GTATGGTA,0.158
10,ATCCAGGG,0.349
11,ATAAATAT,0.245
12,CCAACCCA,-0.242
13,AGCGCGCT,0.187
14,GGAAGCAA,-0.0162
15,CCGCGAAA,0.0786
16,TTAGTAAA,0.169
17,AACAGGGC,0.283
18,AAGTTTCA,0.149
19,GCCCTGCA,0.044
20,CATCCAAA,-0.00312
21,ACGCGACC,-0.0575
22,ACTCAGGA,-0.067
23,CATGTTGA,0.258

# From the supplement of paper PMC3334620
